# Laboratory results: PubChem BioAssay (EPA / NIEHS)
# Values joined by “and” are separate entries in the source; they are usually repeats but may differ in a detail not shown here. Equal entries are not always repeated. Records with an inconclusive call do not appear. Some structures have more than one record in an assay (separate samples or runs), and their calls can disagree. Active and inactive are the calls of the source. How the source made its calls: active means hit-call score of the fitted dose curve at least 0.9, where 1 is the maximum; inconclusive means response in the unintended direction; inactive means score below 0.9.
# Legend:
# [1] = TOX21_p53_BLA_p4_viability: Viability Assessment in the Tox21 HCT-116 p53 Agonism Beta-lactamase Assay, Phase 4 (AID 2283597);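 further: hits lower the luminescence signal meaning cytotoxicity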
# Outline: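 ATP content by CellTiter-Glo luminescence, 30 min RT, read after the beta-lactamase ratio step. Cells: HCT116, 4000/well, compound added after 5 h, exposure 16 h at 37C. Signal loss = reduced viability.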
# [2] = target: Cellular tumor antigen p53 (Homo sapiens) (UniProt P04637); assay: TOX21_p53_BLA_p5_ratio: Tox21 HCT-116 p53 Agonism Beta-lactamase Assay, Ratio, Phase 5 (AID 2283599)
# Outline: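 Beta-lactamase reporter ratio (blue 460 nm over green 530 nm, 405 nm excitation) after 2 h CCF4-AM loading, in HCT-116 cells exposed 16 h at 37 C to compounds pinned at 217-fold dilution. Increases relative to DMSO baseline scored.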
# [3] = TOX21_p53_BLA_p5_viability: Viability Assessment in the Tox21 HCT-116 p53 Agonism Beta-lactamase Assay, Phase 5 (AID 2283600)
# Outline: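 ATP luminescence (CellTiter-Glo, 30 min, RT) served as the viability read-out, with loss of signal indicating cytotoxicity. Compounds in DMSO were pinned at a 217-fold dilution onto 4000 cells/well and incubated 16 h, 37C.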
# [4] = target: Cellular tumor antigen p53 (Homo sapiens) (UniProt P04637); assay: TOX21_p53_BLA_p4_ratio: Tox21 HCT-116 p53 Agonism Beta-lactamase Assay, Ratio, Phase 4 (AID 2283601)
# Outline: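 Signal is the blue/green (460nm/530nm) ratio of cleaved versus uncleaved CCF4-AM substrate, read after 2 h substrate loading. Cells were HCT116 carrying the p53-responsive beta-lactamase reporter, dosed 16 h at 37C, 5% CO2; CellTiter-Glo measured in parallel.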
# Sequence of Cellular tumor antigen p53 (Homo sapiens) (P04637 whole entry, looked up): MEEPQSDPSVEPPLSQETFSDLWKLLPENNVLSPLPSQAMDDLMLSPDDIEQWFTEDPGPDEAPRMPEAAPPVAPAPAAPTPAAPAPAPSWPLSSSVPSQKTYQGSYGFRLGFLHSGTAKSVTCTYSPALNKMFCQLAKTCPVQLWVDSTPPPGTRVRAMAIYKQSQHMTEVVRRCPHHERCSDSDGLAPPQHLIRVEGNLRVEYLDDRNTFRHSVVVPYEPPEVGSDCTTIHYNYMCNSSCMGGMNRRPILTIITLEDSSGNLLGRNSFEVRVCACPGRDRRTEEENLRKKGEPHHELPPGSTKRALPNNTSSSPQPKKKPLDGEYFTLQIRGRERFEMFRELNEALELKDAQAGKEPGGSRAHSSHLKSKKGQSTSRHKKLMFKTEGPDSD
compound,measurement,setting,value
Cc1cc(=O)oc2cc(O)ccc12,outcome,[1],inactive
same,AC50,[2],65 µM (active) and 38.4 µM (active)
same,outcome,[2],inactive
same,outcome,[3],inactive
same,AC50,[4],53.2 µM (active) and 54.1 µM (active)
same,outcome,[4],inactive
OCC1CCC(CO)CC1 (stereo unspecified),outcome,[1],inactive
same,outcome,[2],inactive
same,outcome,[3],inactive
same,outcome,[4],inactive
Cc1ccccc1C(OCCN(C)C)c1ccccc1 (stereo unspecified),outcome,[1],inactive
O=C(Nc1ccc(Cl)c(Cl)c1)c1cc(Cl)cc(Cl)c1O,AC50,[1],0.671 µM (active)
same,AC50,[2],1.45 µM (active)
same,outcome,[3],inactive
same,AC50,[4],2.77 µM (active)
Nc1cc(Cl)c(-c2cc(Cl)c(N)cc2Cl)cc1Cl,AC50,[1],40.7 µM (active) and 29.6 µM (active)
same,AC50,[2],85.2 µM (active) and 85.6 µM (active)
same,AC50,[3],71.8 µM (active) and 61.9 µM (active)
same,AC50,[4],81.8 µM (active) and 57.1 µM (active)
O=C1OC2(c3ccccc31)c1cc(I)c(O)c(I)c1Oc1c2cc(I)c(O)c1I,AC50,[1],58.1 µM (active)
same,outcome,[1],inactive
same,AC50,[2],83 µM (active)
same,outcome,[2],inactive
same,outcome,[3],inactive
same,AC50,[4],73.9 µM (active)
same,outcome,[4],inactive
CN(C)c1ccc(C(=C2C=CC(=[N+](C)C)C=C2)c2ccccc2)cc1,AC50,[1],1.36 µM (active) and 23 µM (active)
same,AC50,[2],19.2 µM (active)
same,outcome,[2],inactive
same,outcome,[3],inactive
same,AC50,[4],15.8 µM (active)
same,outcome,[4],inactive
CC(C)C=O,outcome,[1],inactive
same,outcome,[2],inactive
same,outcome,[3],inactive
same,outcome,[4],inactive
CC1=NN(c2ccccc2)C(=O)C1,outcome,[1],inactive
same,outcome,[2],inactive
same,outcome,[3],inactive
same,outcome,[4],inactive
CCCC=O,outcome,[1],inactive
same,outcome,[2],inactive
same,outcome,[3],inactive
CC=O,AC50,[1],47.9 µM (active)
same,AC50,[2],30.3 µM (active)
same,AC50,[3],74.4 µM (active)
same,AC50,[4],62.6 µM (active)
C[C@]12CC[C@@H]3c4ccc(O)cc4CC[C@H]3[C@@H]1C[C@@H](O)[C@@H]2O,outcome,[1],inactive
same,outcome,[2],inactive
same,outcome,[3],inactive
same,outcome,[4],inactive
Cc1cc(Cc2cc(C)cc(C(C)(C)C)c2O)c(O)c(C(C)(C)C)c1,AC50,[1],12 µM (active) and 19.2 µM (active)
same,AC50,[2],33.6 µM (active) and 41.4 µM (active)
same,AC50,[3],17.7 µM (active) and 16.7 µM (active)
same,AC50,[4],24.2 µM (active) and 48.1 µM (active)
O=c1cc(-c2ccccc2)oc2ccc3ccccc3c12,outcome,[1],inactive
same,outcome,[2],inactive
same,outcome,[3],inactive
same,outcome,[4],inactive
COc1ccccc1NC(=O)c1cc2ccccc2cc1O,outcome,[1],inactive
same,outcome,[2],inactive
same,outcome,[3],inactive
same,AC50,[4],36.1 µM (active)
C[C@]12CC[C@@H]3c4ccc(O)cc4CC[C@H]3[C@@H]1CC[C@@H]2OC(=O)CCC1CCCC1,outcome,[1],inactive
same,outcome,[2],inactive
same,outcome,[3],inactive
same,outcome,[4],inactive
Oc1ccc(Cc2ccccc2O)cc1,outcome,[1],inactive
same,outcome,[2],inactive
CCOCCOCC,outcome,[1],inactive
same,outcome,[2],inactive
same,outcome,[3],inactive
CCCCCCCCCCCCCCCC(=O)OC,outcome,[1],inactive
CCCCCCCCCCCC[N+](C)(C)CCCCCCCCCCCC,AC50,[1],46.1 µM (active)
same,AC50,[2],56.6 µM (active)
same,AC50,[3],37 µM (active)
same,AC50,[4],32.3 µM (active)
Nc1ccc(O)c(C(=O)O)c1,outcome,[1],inactive
same,AC50,[2],71.9 µM (active)
same,outcome,[2],inactive
same,outcome,[3],inactive
O=C1c2ccccc2C(=O)c2c(O)c(O)cc(O)c21,outcome,[1],inactive
same,outcome,[2],inactive
same,outcome,[3],inactive
same,AC50,[4],50.1 µM (active)
COCN(COC)c1nc(N(COC)COC)nc(N(COC)COC)n1,outcome,[1],inactive
same,outcome,[2],inactive
same,outcome,[3],inactive
CC(=O)CC(C)C,outcome,[1],inactive
same,outcome,[2],inactive
same,outcome,[3],inactive
same,outcome,[4],inactive
O=S(=O)(O)c1ccc2cc(O)ccc2c1,outcome,[1],inactive
same,outcome,[2],inactive
same,outcome,[3],inactive
same,outcome,[4],inactive
CC1=CC(=O)c2ccccc2C1=O,AC50,[1],72.7 µM (active)
same,outcome,[1],inactive
same,AC50,[2],40.7 µM (active)
same,outcome,[2],inactive
same,AC50,[3],37.9 µM (active)
same,outcome,[3],inactive
same,outcome,[4],inactive
CCCCCC(C)OC(=O)COc1ccc(Cl)c2cccnc12 (stereo unspecified),outcome,[1],inactive
same,outcome,[2],inactive
same,outcome,[3],inactive
CCCCCCCCCCCCOC(=O)c1cc(O)c(O)c(O)c1,AC50,[1],46.1 µM (active) and 30.9 µM (active)
same,AC50,[2],48.3 µM (active) and 77 µM (active)
same,AC50,[3],41.2 µM (active) and 78.9 µM (active)
same,AC50,[4],53 µM (active) and 36.9 µM (active)
CNNCc1ccc(C(=O)NC(C)C)cc1,outcome,[1],inactive
same,outcome,[2],inactive
same,outcome,[3],inactive
same,outcome,[4],inactive
CCOC(=O)CN[C@@H](C(=O)N1CC[C@H]1C(=O)NCc1ccc(/C(N)=N/O)cc1)C1CCCCC1,outcome,[1],inactive
same,outcome,[3],inactive
same,outcome,[4],inactive
O=C(c1cc(O)c(O)c(O)c1)c1ccc(O)c(O)c1O,outcome,[1],inactive
same,AC50,[2],86.8 µM (active) and 74.6 µM (active)
same,outcome,[3],inactive
same,AC50,[4],79.2 µM (active) and 49.9 µM (active)
Cc1ccc(C)c(S(=O)(=O)O)c1,outcome,[1],inactive
same,outcome,[3],inactive
same,outcome,[4],inactive
Oc1c(Cl)ccc(Cl)c1Cl,outcome,[1],inactive
same,outcome,[2],inactive
same,outcome,[3],inactive
same,outcome,[4],inactive
CCCCCCCCCCCCCC[n+]1ccccc1,AC50,[1],13.3 µM (active)
same,outcome,[2],inactive
same,outcome,[3],inactive
same,AC50,[4],21.6 µM (active)
CCCCCCCCCCCCCCCCCC[N+](C)(C)Cc1ccccc1,AC50,[1],38.1 µM (active)
same,outcome,[2],inactive
same,AC50,[3],15 µM (active)
same,AC50,[4],69.6 µM (active)
CC(C)(C)C1CCCCC1O (stereo unspecified),outcome,[1],inactive
same,outcome,[2],inactive
same,outcome,[4],inactive
Cc1cc(C(C)(C)C)c(O)c(C(C)(C)C)c1,outcome,[1],inactive
same,outcome,[2],inactive
same,outcome,[3],inactive
same,outcome,[4],inactive
CC(C)(C)c1ccc(O)c(O)c1,outcome,[1],inactive
same,outcome,[2],inactive
same,outcome,[3],inactive
same,outcome,[4],inactive
O=C1OC(=O)c2cc(-c3ccc4c(c3)C(=O)OC4=O)ccc21,outcome,[1],inactive
same,outcome,[2],inactive
same,outcome,[3],inactive
same,outcome,[4],inactive
